An excerpt weighted towards active compounds, which were near 4.5% of everything screened.
DAX1 inh-1: DAX1 (NR0B1) inhibitors on StAR promoter, primary screen, cell-based, luminescence, SF-1 (NR5A1), full-length DAX-1; HEK293T StAR-luciferase reporter, SF-1/DAX-1 repression relief; 370,000 tested, 1.1% active; inhibition, % at 6.8 µM;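 active means inhibition above the mean over all tested compounds plus 3 SD, cut at about 3.6% in these data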;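 further: higher inhibition means more luminescence from relief of DAX-1 repression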
hgDAF-12 ag: H. glycines DAF-12 receptor agonists, primary screen, cell-based, luminescence, HEK293, GAL4 fusion, UAS-luciferase | Nuclear hormone receptor DAF-12 (Heterodera glycines), GAL4 fusion | HEK293 GAL4-hgDAF12 UAS-luciferase reporter, agonist luminescence; normalized to butyrate control | activation, % at 6.8 µM | 370,000 tested, 1.8% active | AID 687014, 2013;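 active means activation above a cutoff set at the mean of all screened compounds plus 3 SD, cut at about 10% in these data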
ssDAF-12 act: S. stercoralis DAF-12 nuclear receptor activators, primary screen, cell-based, luminescence, HEK293, GRIP1 co-expression, lit1-tk-luc; HEK293 ssDAF-12/GRIP1 lit1-tk-luc reporter; % of 3 µM dafachronic acid response; activation, % at 6.8 µM; 370,000 tested, 1% active; AID 652126, 2013;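 active means activation above the mean over all tested compounds plus 3 SD, cut at about 0.9% in these data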
FXN GAA850 act: FXN promoter activators, primary screen, cell-based, luciferase luminescence, HEK293 lucGAA850; HEK293 lucGAA850 FXN promoter luciferase reporter, 24 h; percent of 10 µM SAHA response; activation, % at 6 µM; 360,000 tested, 0.56% active;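 active means activation above the average of all compounds screened plus 3 SD, cutoff fixed separately per campaign, cut at about 7.5% in these data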
DAX1 inh-2: DAX1 (NR0B1) inhibitors, primary screen, cell-based, HEK293, Gal4-DAX1, luciferase luminescence; Nuclear receptor subfamily 0 group B member 1 (Homo sapiens), P51843; HEK293 Gal4-DAX1 luciferase reporter; inhibition, % at 6.75 µM; 340,000 tested, 0.99% active;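 active means inhibition above the mean over all tested compounds plus 3 SD, cut at about 4.2% in these data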;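 further: inhibition shows as a rise in luminescence from relieved DAX1 repression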
Target sequence (P51843 207-470 limits assumed): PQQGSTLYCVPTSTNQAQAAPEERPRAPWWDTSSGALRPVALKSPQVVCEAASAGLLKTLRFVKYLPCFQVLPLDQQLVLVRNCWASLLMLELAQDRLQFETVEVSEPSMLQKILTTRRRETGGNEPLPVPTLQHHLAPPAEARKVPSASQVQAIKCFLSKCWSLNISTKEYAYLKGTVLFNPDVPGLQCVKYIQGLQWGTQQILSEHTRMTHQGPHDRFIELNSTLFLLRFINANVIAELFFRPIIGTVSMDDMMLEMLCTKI
hcDAF-12 act: H. contortus DAF-12 nuclear receptor activators, primary screen, cell-based, luminescence, HEK293, lit1-tk-luc reporter; HEK293 hcDAF-12 lit1-tk-luc reporter; 0% DMSO, 100% Δ7-dafachronic acid; 370,000 tested, 1.4% active; activation, % at 6.8 µM;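 active means activation above the mean of all tested compounds plus 3 SD, cut at about 5.5% in these data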
Of the large screens only hits and unclear results are named; the others gave an inactive call; ! = repeats disagree.

Cc1ccc(-c2c[n+](CC(=O)Nc3ccccc3C)c3n2CCC3)cc1	DAX1 inh-2 4.3
O=C(Nn1cnnc1)c1ccc(Cl)cc1	none
CCOC(=O)C(Cc1ccccc1)P(=O)(OCC)OCC (stereo unspecified)	none (no result: DAX1 inh-1, FXN GAA850 act, DAX1 inh-2)
C#CCSc1nnnn1-c1cccc(Cl)c1	DAX1 inh-2 4.3
CCc1ccc2c(c1)/C(=N/N(C)C(=S)NC)C(=O)N2	hcDAF-12 act 6.4
N=C1SC(CC(=O)Nc2ccccc2[N+](=O)[O-])C(=O)N1c1ccccc1 (stereo unspecified)	ssDAF-12 act 1.6
CCN1CCN(c2ccc(NC(=O)c3ccccc3F)cc2Cl)CC1	none
O=C(Cc1ccccc1[N+](=O)[O-])NCc1ccc(Cl)cc1Cl	hgDAF-12 ag 11.6
CCOC(=O)N/N=C/c1cc(C)n(-c2ccccc2)c1C	none
Cc1ccccc1/C=C/c1nc2ccccc2c(=O)[nH]1	hgDAF-12 ag 11
CC1(C(=O)NS(=O)(=O)C2CC2)CCCN(C(=O)C2(c3ccc(Cl)cc3)CCCC2)C1 (stereo unspecified)	none (no result: DAX1 inh-2)
COc1cc(C(=O)Nc2ccc3c(c2)ncn3C(C)(C)C)cc(OC)c1OC	none
CCCCc1nc2cc(C(=O)NC(C)c3cnn(C)c3)ccc2o1 (stereo unspecified)	DAX1 inh-1 3.8
O=C(Nc1c(-c2ccc(C(F)(F)F)cc2)nc2ncccn12)c1ccccc1	none (no result: FXN GAA850 act, DAX1 inh-2)
CCOc1nc(-c2ccccc2Cl)nc2ccccc12	none (no result: DAX1 inh-2)
Cc1ccc(Cc2c(-c3ccc(C#N)cc3)nc3c(C)cc(Br)cn23)cc1	ssDAF-12 act 1.0 (no result: FXN GAA850 act, DAX1 inh-2)
Cc1cc(C(=O)COc2ncnc3sccc23)c(C)n1C1CC1	none
O=C(c1ccco1)N1CCN(C(=O)c2ccco2)C1=S	none
CN(C)c1ccc(CN(C(=O)c2ccccc2Br)C2CCS(=O)(=O)C2)cc1 (stereo unspecified)	none
Cc1cccc(-c2cc3nc(-c4ccccc4)cc(=O)n3[nH]2)c1	DAX1 inh-2 6.4
COc1ccccc1Cc1c(-c2cccc(Br)c2)nc2ccc(C)cn12	hgDAF-12 ag 12, ssDAF-12 act 1.2 (no result: FXN GAA850 act, DAX1 inh-2)
CCN(CC)CCn1c(=S)[nH]c2cc(C(=O)N3CC=C(c4ccccc4)CC3)ccc2c1=O	none (no result: FXN GAA850 act, DAX1 inh-2)
O=c1c(Cc2c(F)cccc2Cl)c(O)ccn1CCCn1ccnc1	DAX1 inh-2 4.3
O=C(CSc1ccccc1)Nc1cc(S(=O)(=O)N2CCOCC2)ccc1N1CCOCC1	DAX1 inh-2 4.3
Cc1ccc(C(C)C)c(OCC(=O)OCC(=O)NC2CCS(=O)(=O)C2)c1 (stereo unspecified)	none
Cc1ccc(S(=O)(=O)N2CC(CBr)=CCC2c2ccccc2)cc1 (stereo unspecified)	none (no result: FXN GAA850 act, DAX1 inh-2)
C/C(=N\Nc1ccc(Cl)c(C(=O)O)c1)c1ccc[nH]1	hcDAF-12 act 6.4
CC(=O)N1C[C@H]2CON(C)[C@H]2C[C@H]1c1cccc(-c2ccccc2C)c1	none
Cc1sc(N=Nc2ccc(N(C)C)cc2)[n+]([O-])c1C	DAX1 inh-1 3.7
CN1C2=N[C@@H](c3cccc(C(F)(F)F)c3)CC(=O)N2/C(=C\c2ccccc2)[C@H]1c1ccccc1	none (no result: DAX1 inh-1, FXN GAA850 act, DAX1 inh-2)
c1ccc(SCc2nc(-c3ccncc3)no2)cc1	hcDAF-12 act 5.6
Cc1cc2nc(/C=C/c3cccnc3)[nH]c2cc1C	DAX1 inh-1 4.0, ssDAF-12 act 1.7, hcDAF-12 act 6.4
COc1cccc(NC(=O)COC(=O)c2c(F)cccc2Cl)c1	DAX1 inh-2 4.4
COc1ccc(C2CC(c3ccc4ccccc4c3OC(C)=O)=NN2C(C)=O)cc1 (stereo unspecified)	DAX1 inh-2 5.4
Cc1sc2nc(CN3CCOCC3)nc(NS(=O)(=O)c3ccccc3)c2c1C	DAX1 inh-2 6.3
CCCNC(=O)c1cc(-c2ccc(OC)cc2)on1	none
CCOC(=O)c1sc2ccccc2c1OC(=O)c1ccc(C)cc1	none (no result: DAX1 inh-1, hgDAF-12 ag, ssDAF-12 act, hcDAF-12 act)
COC1CCC2(C)C(=CCC3C4CC(O)CC4(C)CCC32)C1 (stereo unspecified)	none

Assay outcomes deposited in PubChem BioAssay by The Scripps Research Institute Molecular Screening Center.
